Results: PubChem BioAssay (Tox21)
Results filed as inconclusive are left out. Activity calls are given as the source filed them. Unless noted, the call rests on the fitted dose curve; in most records, active means well fitted curve in the direction sought with a large enough effect in the repeat runs; inconclusive means weak or mixed curves; inactive means no such curve, though single readings can be large; an effect the other way counts as inactive or inconclusive.

How the values were obtained:
[1] = molecular target: Thyrotropin-releasing hormone receptor (Homo sapiens) (UniProt P34981); assay: qHTS assay to identify small molecule agonists of the thyrotropin-releasing hormone receptor (TRHR) signaling pathway (AID 1346891; calls by dose curve; further: series mostly up to about 58 µM)
Summary of the method: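 HEK293 cells expressing TRHR plated 18 h at 37 C/5% CO2, calcium dye-loaded 2 h at 37 C, then compound added (agonist mode); kinetic calcium fluorescence read 3 min at 1 s intervals; 15 concentrations in triplicate.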

[2] = Human pregnane X receptor (PXR) small molecule agonists, qHTS cell viability counter screen (AID 1346977); further: nearly all actives have a fitted effect of over 50% in size; further: potency means the concentration at half of the fitted maximal effect
Summary of the method: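 PXR-Luc HepG2 cells (2,000/well, 5% charcoal-stripped FBS) preincubated 5 hr, then exposed to compounds 24 hr at 37 C. Viability read in the same wells by CellTiter-Fluor fluorescence, reagent added at 23 hr, 1 hr incubation.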

[3] = Caspase-3/7 induction in HepG2 cells by small molecules, qHTS assay (AID 1346978); further: nearly all actives have a fitted effect of over 15% in size
Summary of the method: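 Wild-type HepG2 cells, 2,000/well, settled 5 hr at 37 C and 5% CO2, then compound-treated for 17 hr; caspase-3/7 activity read by luminescent Caspase-Glo 3/7 after 30 min at room temperature.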

[4] = Caspase-3/7 induction in CHO-K1 cells by small molecules, qHTS cell viability counter screen (AID 1346979); further: nearly all actives have a fitted effect of over 35% in size
Summary of the method: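 Wild-type CHO-K1 cells (1,500/well) treated with compound after 5 h plating; after 16 h at 37C, viability read as CellTiter-Fluor fluorescence following 1 h reagent incubation, in the same wells as the caspase read.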

[5] = Caspase-3/7 induction in CHO-K1 cells by small molecules, qHTS assay (AID 1346980); further: nearly all actives have a fitted effect of over 15% in size
Summary of the method: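 Wild-type CHO-K1 cells exposed to compounds for 17hr at 37 C, 5% CO2. Caspase-3/7 activity then measured by Caspase-Glo 3/7 luminescence after 30min at room temperature.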

[6] = Caspase-3/7 induction in HepG2 cells by small molecules, qHTS cell viability counter screen (AID 1346981); further: series mostly up to about 92 µM; nearly all actives have a fitted effect of over 30% in size
Summary of the method: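 Cell viability is measured as a cytotoxicity counter screen alongside the Caspase-Glo 3/7 readout in identical wells. Wild-type HepG2 cells are treated with test compounds for 16 hr at 37 C before CellTiter-Fluor addition and a 1-hr incubation.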

[7] = molecular target: Nuclear receptor subfamily 1 group I member 2 (Homo sapiens) (UniProt O75469); assay: Human pregnane X receptor (PXR) small molecule agonists, qHTS assay (AID 1346982); further: nearly all actives have a fitted effect of over 35% in size; further: potency means the concentration at half of the fitted maximal effect
Summary of the method: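 Cells: HepG2 stably carrying PXR-Luc. Medium held 5% charcoal-stripped FBS. Compounds in DMSO added after 5 hr plating, incubated 24 hr, then luminescence quantified with ONE-Glo.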

[8] = molecular target: Cytochrome P450 2D6 (Homo sapiens) (UniProt P10635); assay: Cytochrome P450 Family 2 Subfamily D Member 6 (CYP2D6) small molecule antagonists: luciferase reporter qHTS assay (AID 1671196); further: nearly all actives have a fitted effect of over 50% in size; further: potency means the concentration at half of the fitted maximal effect; on activity change, negative = inhibition: series mostly up to about 120 µM
Summary of the method: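 Enzyme and proluciferin substrate were first combined with test chemical for 10 min at room temperature. Adding NADPH regeneration solution started a 1 h reaction, stopped with luciferin detection reagent and read by luminescence 20 min later.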

[9] = molecular target: Cytochrome P450 2C19 (Homo sapiens) (UniProt P33261); assay: Cytochrome P450 Family 2 Subfamily C Member 19 (CYP2C19) small molecule antagonists: luciferase reporter qHTS assay (AID 1671197); further: nearly all actives have a fitted effect of over 65% in size; further: potency means the concentration at half of the fitted maximal effect; on activity change, negative = inhibition: series mostly up to about 120 µM
Summary of the method: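 P450-Glo CYP2C19 system: enzyme-substrate mix with compound 10 min at room temperature, then NADPH regeneration solution, 1 h at 37C. Proluciferin-to-luciferin conversion detected by luminescence after 20 min with detection reagent; ketoconazole as positive control.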

[10] = molecular target: Voltage-gated inwardly rectifying potassium channel KCNH2 (Homo sapiens) (UniProt Q12809); assay: Human Ether-a-go-go-Related Gene (hERG) channel small molecule antagonists: fluorescence cell-based qHTS assay (AID 1671200); further: nearly all actives have a fitted effect of over 50% in size; further: potency means the concentration at half of the fitted maximal effect;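 on activity change, negative = inhibition: hERG-expressing U2OS cells given a thallium stimulus after FluxOR II dye loading; series mostly up to about 77 µM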
Summary of the method: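 hERG-U2OS cells plated overnight at 37 C, loaded with FluxOR II dye 1 h at RT in dark; after 10 min, thallium stimulus added. Fluorescence (480/540 nm) read kinetically for 2 min at 1 s intervals.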

[11] = molecular target: Cytochrome P450 3A4 (Homo sapiens) (UniProt P08684); assay: Cytochrome P450 Family 3 Subfamily A Member 4 (CYP3A4) small molecule antagonists: luciferase reporter qHTS assay (AID 1671201); further: nearly all actives have a fitted effect of over 50% in size; further: potency means the concentration at half of the fitted maximal effect; on activity change, negative = inhibition: series mostly up to about 120 µM
Summary of the method: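 P450-Glo CYP3A4 luminescent assay: compounds preincubated 10 min at room temperature with enzyme and proluciferin substrate, NADPH regeneration added, 1 h room-temperature reaction, stopped with luciferin detection reagent; luminescence read after 20 min. Ketoconazole positive control.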

[12] = molecular target: Cytochrome P450 2C9 (Homo sapiens) (UniProt P11712); assay: Cytochrome P450 Family 2 Subfamily C Member 9 (CYP2C9) small molecule antagonists: luciferase reporter qHTS assay (AID 1671198); further: nearly all actives have a fitted effect of over 50% in size; further: potency means the concentration at half of the fitted maximal effect; on activity change, negative = inhibition: series mostly up to about 120 µM
Summary of the method: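 P450-Glo proluciferin substrate with CYP2C9 enzyme; 10 min RT preincubation, then NADPH regeneration 1 h at 37C; luciferin detection reagent 20 min RT, luminescence in relative luminescence units.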

[13] = molecular target: Cytochrome P450 1A2 (Homo sapiens) (UniProt P05177); assay: Cytochrome P450 Family 1 Subfamily A Member 2 (CYP1A2) small molecule antagonists: luciferase reporter qHTS assay (AID 1671199); further: nearly all actives have a fitted effect of over 50% in size; further: potency means the concentration at half of the fitted maximal effect; on activity change, negative = inhibition: series mostly up to about 120 µM
Summary of the method: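 Compounds were incubated with CYP1A2 and a luminogenic proluciferin substrate for 10 min at room temperature before the reaction was started with NADPH regeneration solution. After 1 h, detection reagent was added and light output, proportional to CYP activity, was recorded.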
On the % scale 0 is the no-effect control and ±100 the full control effect.

Cytochrome P450 1A2 (Homo sapiens), sequence (P05177 whole entry, looked up): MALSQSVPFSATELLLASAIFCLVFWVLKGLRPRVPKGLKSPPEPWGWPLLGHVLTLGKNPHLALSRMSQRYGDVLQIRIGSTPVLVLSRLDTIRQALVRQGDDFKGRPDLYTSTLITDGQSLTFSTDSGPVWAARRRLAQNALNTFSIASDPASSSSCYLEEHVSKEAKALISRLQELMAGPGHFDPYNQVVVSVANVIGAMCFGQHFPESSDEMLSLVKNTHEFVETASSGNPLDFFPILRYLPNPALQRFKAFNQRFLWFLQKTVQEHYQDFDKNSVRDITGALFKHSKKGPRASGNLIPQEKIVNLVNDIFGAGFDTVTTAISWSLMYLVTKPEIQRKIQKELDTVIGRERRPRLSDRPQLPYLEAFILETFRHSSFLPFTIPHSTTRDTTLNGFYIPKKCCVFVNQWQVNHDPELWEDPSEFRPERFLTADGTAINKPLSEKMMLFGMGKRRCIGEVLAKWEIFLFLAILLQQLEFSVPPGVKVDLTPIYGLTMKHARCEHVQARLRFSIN
Cytochrome P450 2D6 (Homo sapiens), sequence (P10635 whole entry, looked up): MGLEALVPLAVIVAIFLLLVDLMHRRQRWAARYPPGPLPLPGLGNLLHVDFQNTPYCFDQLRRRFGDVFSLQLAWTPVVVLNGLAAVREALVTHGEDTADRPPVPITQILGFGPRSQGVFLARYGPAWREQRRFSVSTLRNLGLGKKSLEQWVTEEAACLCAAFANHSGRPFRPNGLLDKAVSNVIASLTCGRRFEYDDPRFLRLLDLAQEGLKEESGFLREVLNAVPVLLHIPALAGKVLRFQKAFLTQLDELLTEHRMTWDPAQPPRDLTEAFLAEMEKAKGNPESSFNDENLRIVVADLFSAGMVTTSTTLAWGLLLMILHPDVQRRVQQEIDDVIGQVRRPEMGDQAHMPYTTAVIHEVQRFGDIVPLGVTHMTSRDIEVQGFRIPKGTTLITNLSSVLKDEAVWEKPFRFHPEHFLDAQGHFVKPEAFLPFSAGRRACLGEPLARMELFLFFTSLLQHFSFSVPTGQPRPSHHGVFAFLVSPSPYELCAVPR
Cytochrome P450 2C9 (Homo sapiens), sequence (P11712 whole entry, looked up): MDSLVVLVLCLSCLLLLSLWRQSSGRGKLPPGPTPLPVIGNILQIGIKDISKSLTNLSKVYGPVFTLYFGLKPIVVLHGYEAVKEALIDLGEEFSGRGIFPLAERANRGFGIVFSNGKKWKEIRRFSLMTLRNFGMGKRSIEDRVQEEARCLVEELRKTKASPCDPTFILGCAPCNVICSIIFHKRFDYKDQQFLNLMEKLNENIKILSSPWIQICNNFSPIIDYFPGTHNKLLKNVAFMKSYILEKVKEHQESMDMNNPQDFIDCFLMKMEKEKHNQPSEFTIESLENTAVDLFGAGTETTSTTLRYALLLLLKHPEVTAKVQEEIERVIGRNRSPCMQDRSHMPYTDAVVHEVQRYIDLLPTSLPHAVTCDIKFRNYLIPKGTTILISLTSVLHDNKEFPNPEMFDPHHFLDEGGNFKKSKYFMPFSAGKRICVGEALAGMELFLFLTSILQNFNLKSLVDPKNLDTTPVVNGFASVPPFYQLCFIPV
Cytochrome P450 2C19 (Homo sapiens), sequence (P33261 whole entry, looked up): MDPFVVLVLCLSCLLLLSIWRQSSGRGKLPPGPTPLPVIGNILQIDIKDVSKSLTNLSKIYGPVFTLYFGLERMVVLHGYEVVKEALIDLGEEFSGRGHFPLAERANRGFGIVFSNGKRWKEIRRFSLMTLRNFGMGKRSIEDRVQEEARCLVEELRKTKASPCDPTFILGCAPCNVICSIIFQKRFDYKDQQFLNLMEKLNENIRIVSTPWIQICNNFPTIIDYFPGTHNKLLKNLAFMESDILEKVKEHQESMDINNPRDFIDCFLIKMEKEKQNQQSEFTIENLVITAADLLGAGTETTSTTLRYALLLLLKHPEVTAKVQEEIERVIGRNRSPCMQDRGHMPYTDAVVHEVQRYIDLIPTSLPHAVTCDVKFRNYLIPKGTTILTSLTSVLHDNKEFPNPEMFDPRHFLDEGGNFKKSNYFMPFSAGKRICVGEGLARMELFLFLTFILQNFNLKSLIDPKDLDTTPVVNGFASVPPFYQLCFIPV
Nuclear receptor subfamily 1 group I member 2 (Homo sapiens), sequence (O75469 whole entry, looked up): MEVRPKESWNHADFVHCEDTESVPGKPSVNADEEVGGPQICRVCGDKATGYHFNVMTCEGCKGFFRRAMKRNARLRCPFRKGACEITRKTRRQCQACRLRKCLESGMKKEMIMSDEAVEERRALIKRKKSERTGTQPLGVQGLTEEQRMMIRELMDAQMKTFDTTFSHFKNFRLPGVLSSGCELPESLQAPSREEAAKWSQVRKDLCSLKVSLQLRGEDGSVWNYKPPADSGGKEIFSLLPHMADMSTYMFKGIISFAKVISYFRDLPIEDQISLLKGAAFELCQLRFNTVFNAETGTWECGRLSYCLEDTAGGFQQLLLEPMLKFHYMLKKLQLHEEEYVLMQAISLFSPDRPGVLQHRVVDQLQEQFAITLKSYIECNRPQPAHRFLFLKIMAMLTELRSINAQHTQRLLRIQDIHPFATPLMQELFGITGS
Thyrotropin-releasing hormone receptor (Homo sapiens), sequence (P34981 whole entry, looked up): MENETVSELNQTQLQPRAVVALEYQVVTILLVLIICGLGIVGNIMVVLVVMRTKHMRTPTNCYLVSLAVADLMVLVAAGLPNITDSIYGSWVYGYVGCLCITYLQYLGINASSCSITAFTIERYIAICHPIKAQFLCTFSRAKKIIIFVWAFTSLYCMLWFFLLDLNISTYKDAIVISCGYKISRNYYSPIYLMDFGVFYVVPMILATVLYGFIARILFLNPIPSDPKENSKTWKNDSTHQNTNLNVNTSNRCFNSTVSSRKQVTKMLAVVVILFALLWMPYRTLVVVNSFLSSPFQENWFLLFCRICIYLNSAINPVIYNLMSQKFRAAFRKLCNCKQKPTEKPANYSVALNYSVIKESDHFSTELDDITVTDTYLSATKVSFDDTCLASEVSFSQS
Cytochrome P450 3A4 (Homo sapiens), sequence (P08684 whole entry, looked up): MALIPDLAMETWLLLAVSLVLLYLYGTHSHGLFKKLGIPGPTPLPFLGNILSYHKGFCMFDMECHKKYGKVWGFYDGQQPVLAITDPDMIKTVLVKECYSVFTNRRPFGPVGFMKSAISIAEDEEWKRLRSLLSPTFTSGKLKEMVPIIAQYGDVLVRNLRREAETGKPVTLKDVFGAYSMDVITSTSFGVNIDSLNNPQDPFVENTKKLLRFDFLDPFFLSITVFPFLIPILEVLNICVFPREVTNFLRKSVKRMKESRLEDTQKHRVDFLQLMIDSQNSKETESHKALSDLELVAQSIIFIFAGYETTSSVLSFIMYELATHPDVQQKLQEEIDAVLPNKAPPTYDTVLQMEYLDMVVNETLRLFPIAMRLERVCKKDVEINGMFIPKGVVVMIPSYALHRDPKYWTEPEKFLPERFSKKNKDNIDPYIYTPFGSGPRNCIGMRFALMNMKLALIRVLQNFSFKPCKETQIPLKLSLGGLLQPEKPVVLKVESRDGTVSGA
Voltage-gated inwardly rectifying potassium channel KCNH2 (Homo sapiens), sequence (Q12809 whole entry, looked up): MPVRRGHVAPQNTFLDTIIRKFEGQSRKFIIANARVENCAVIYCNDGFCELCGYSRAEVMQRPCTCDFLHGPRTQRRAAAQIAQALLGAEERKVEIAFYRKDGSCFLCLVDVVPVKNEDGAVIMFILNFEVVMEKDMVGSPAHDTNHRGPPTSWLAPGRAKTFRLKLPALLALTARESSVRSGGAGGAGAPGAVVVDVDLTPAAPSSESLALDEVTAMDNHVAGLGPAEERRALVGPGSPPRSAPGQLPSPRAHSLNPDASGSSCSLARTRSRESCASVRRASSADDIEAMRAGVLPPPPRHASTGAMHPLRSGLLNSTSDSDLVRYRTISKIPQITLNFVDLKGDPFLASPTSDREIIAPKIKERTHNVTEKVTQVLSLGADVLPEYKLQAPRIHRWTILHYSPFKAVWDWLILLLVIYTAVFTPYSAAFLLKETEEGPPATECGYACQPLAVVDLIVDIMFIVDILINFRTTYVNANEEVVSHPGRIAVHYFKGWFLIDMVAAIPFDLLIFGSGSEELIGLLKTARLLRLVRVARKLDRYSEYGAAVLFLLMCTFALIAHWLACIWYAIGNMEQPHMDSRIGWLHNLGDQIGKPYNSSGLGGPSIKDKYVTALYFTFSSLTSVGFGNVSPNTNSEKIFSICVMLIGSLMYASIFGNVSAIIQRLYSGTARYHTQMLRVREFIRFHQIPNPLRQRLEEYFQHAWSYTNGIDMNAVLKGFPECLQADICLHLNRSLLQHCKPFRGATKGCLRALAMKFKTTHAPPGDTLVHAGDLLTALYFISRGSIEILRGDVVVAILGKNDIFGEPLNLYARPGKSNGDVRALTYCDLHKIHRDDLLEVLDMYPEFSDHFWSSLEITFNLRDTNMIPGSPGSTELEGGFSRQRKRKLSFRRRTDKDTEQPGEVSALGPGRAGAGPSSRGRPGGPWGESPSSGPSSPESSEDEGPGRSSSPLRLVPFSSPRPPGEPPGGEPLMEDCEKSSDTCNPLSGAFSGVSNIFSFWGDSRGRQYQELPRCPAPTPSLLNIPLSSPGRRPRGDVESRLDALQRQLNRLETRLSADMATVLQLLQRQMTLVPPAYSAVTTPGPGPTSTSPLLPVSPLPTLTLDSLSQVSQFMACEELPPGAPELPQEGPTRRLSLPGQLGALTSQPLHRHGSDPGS

CCCCCCC/C=C/C=O
inactive: outcome [1] | Potency [2] | Potency [3] | Potency [4] | Potency [5] | Potency [6] | Potency [7] | Potency [10] | Potency [11]
active: Potency [8] 39.9 µM | Potency [9] 79.6 µM

O=C(N[C@@H](Cc1ccccc1)[C@@H](O)C(=O)N1C[C@@H](O)[C@@H](O)C1)c1cc2cc(Cl)ccc2[nH]1
active: Potency [9] 39.9 µM | Potency [12] 35.6 µM | Potency [13] 28.3 µM
inactive: outcome [1] | Potency [2] | Potency [3] | Potency [4] | Potency [5] | Potency [6] | Potency [7] | Potency [10]

C=C[Si](OCC)(OCC)OCC
inactive: outcome [1] | Potency [2] | Potency [3] | Potency [4] | Potency [5] | Potency [6] | Potency [10]

CC(=O)Nc1ccccc1O
inactive: outcome [1] | Potency [2] | Potency [3] | Potency [4] | Potency [5] | Potency [6] | Potency [10]

C=CC(C)(O)CC/C=C(/C)CCC=C(C)C (stereo not drawn)
inactive: outcome [1] | Potency [2] | Potency [3] | Potency [4] | Potency [5] | Potency [6] | Potency [10]
active: Potency [7] 54.5 µM | Potency [9] 10 µM | Potency [12] 31.7 µM | Potency [13] 39.9 µM

C[C@H](CN1CCCC1)C(=O)c1ccc(C(F)(F)F)cc1
inactive: outcome [1] | Potency [2] | Potency [3] | Potency [4] | Potency [5] | Potency [6] | Potency [12] | Potency [10] | Potency [11]
active: Potency [7] 26.6 µM | Potency [8] 1.55 µM

CCCCCCCCOCCCN
inactive: outcome [1] | Potency [3] | Potency [4] | Potency [5] | Potency [7]
active: Potency [2] 61.1 µM | Potency [8] 6.33 µM | Potency [9] 2 µM | Potency [12] 28.3 µM | Potency [13] 6.33 µM | Potency [10] 43.6 µM

COc1cc(CNC(=O)CCCC/C=C/C(C)C)ccc1O
active: Potency [7] 33.5 µM | Potency [8] 38.9 µM | Potency [9] 9.77 µM | Potency [12] 9.77 µM | Potency [13] 30.9 µM | Potency [11] 12.3 µM
inactive: outcome [1] | Potency [2] | Potency [3] | Potency [4] | Potency [5] | Potency [10]

Nc1ccc(-c2ccc(F)cc2)cc1
active: Potency [7] 30.6 µM | Potency [9] 8.94 µM | Potency [12] 14.2 µM | Potency [13] 0.502 µM | Potency [11] 11.2 µM
inactive: outcome [1] | Potency [2] | Potency [3] | Potency [4] | Potency [5] | Potency [6] | Potency [10]

Cc1ccc(Cl)c(OCC(O)CNC(C)(C)C)c1 (stereo not drawn)
inactive: outcome [1] | Potency [2] | Potency [3] | Potency [4] | Potency [5] | Potency [6] | Potency [9] | Potency [12] | Potency [13]
active: Potency [8] 1.1 µM

Cc1c(Cl)cccc1Nc1ccccc1C(=O)O
inactive: outcome [1] | Potency [2] | Potency [3] | Potency [4] | Potency [5] | Potency [6] | Potency [8] | Potency [9]
active: Potency [12] 17.4 µM

CCN(CC)CC(=O)OCC(=O)[C@@]1(O)CC[C@H]2[C@@H]3CCC4=CC(=O)CC[C@]4(C)[C@H]3[C@@H](O)C[C@@]21C
inactive: outcome [1] | Potency [2] | Potency [3] | Potency [4] | Potency [5] | Potency [6] | Potency [8] | Potency [9] | Potency [12] | Potency [13] | Potency [10]

FC(F)(Cl)C(F)(Cl)Cl
inactive: outcome [1] | Potency [2] | Potency [3] | Potency [4] | Potency [5] | Potency [6] | Potency [7] | Potency [9] | Potency [12] | Potency [10]

C=Cc1ccc(C=C)cc1
inactive: outcome [1] | Potency [2] | Potency [3] | Potency [4] | Potency [5] | Potency [6] | Potency [7] | Potency [8] | Potency [12] | Potency [13] | Potency [10]

C1=COCCC1
inactive: outcome [1] | Potency [2] | Potency [3] | Potency [4] | Potency [5] | Potency [7] | Potency [8] | Potency [9] | Potency [12] | Potency [13] | Potency [10] | Potency [11]

C[C@H]1C[C@H]2[C@@H]3CCC4=CC(=O)C=C[C@]4(C)[C@@]3(F)[C@@H](O)C[C@]2(C)[C@@]1(O)C(=O)COP(=O)(O)O
inactive: outcome [1] | Potency [2] | Potency [3] | Potency [4] | Potency [5] | Potency [6] | Potency [8] | Potency [9] | Potency [12] | Potency [13] | Potency [10] | Potency [11]

CC(C)CCCCCOC(=O)CS
active: Potency [8] 25.2 µM | Potency [12] 71 µM
inactive: outcome [1] | Potency [2] | Potency [3] | Potency [4] | Potency [5] | Potency [6] | Potency [9] | Potency [13] | Potency [10]

c1ccc(CCNc2nc(-c3ccccc3)cs2)cc1
inactive: outcome [1] | Potency [2] | Potency [3] | Potency [4] | Potency [5] | Potency [10]
active: Potency [7] 3.76 µM | Potency [8] 17.4 µM | Potency [9] 2.75 µM | Potency [12] 6.92 µM | Potency [13] 2.29 µM

CO[C@@H]1[C@@H](O[C@@H]2O[C@H](C)[C@@H](O[C@H]3C[C@@](C)(O)[C@@H](O)[C@H](C)O3)[C@H](N(C)C)[C@H]2O)[C@@H](CC=O)C[C@@H](C)[C@@H](O[C@@H]2CC[C@H](N(C)C)[C@@H](C)O2)/C=C/C=C/C[C@@H](C)OC(=O)C[C@H]1OC(C)=O
inactive: outcome [1] | Potency [3] | Potency [4] | Potency [5] | Potency [6] | Potency [8] | Potency [9] | Potency [12] | Potency [13] | Potency [10]
active: Potency [2] 26.6 µM

CCCCCCCCCCCCCCCCCCCl
inactive: activation [1] -0.417% [at 5.23 µM] | activity change, negative = cytotoxicity [2] -2.79% [at 8.39 µM] | caspase activation [3] 0.121% [at 8.39 µM] | activity change, negative = cytotoxicity [4] -4.93% [at 8.39 µM] | caspase-3/7 activation [5] -1.95% [at 8.39 µM] | activity change, negative = cytotoxicity [6] -0.332% [at 8.39 µM] | activation [7] 17.1% [at 8.39 µM] | activity change, negative = inhibition [8] -4.65% [at 10.5 µM] | activity change, negative = inhibition [12] -2.7% [at 10.5 µM] | activity change, negative = inhibition [13] -4.9% [at 10.5 µM] | activity change, negative = inhibition [11] -1.1% [at 10.5 µM]

O=C(OCCN1CCOCC1)c1cccnc1Nc1cccc(C(F)(F)F)c1
active: Potency [7] 26.6 µM | Potency [12] 17.4 µM | Potency [13] 9.77 µM | Potency [10] 10.7 µM
inactive: outcome [1] | Potency [2] | Potency [3] | Potency [4] | Potency [5] | Potency [6] | Potency [8]
